Screening results (PubChem BioAssay)
TDP1 block: TDP1 (human) enzyme inhibition; Q9NUW8; recombinant TDP1, AlphaScreen DNA substrate cleavage; Potency, µM (doses to about 130 µM), inactives show top-dose activity change, negative = inhibition, hits mostly inhibitors; hit rate 0.28% among 350,000; AID 485290; also: % is scaled to controls: 0 for no effect and ±100 for the full control effect; nearly all actives have a fitted effect of over 40% in size
Target sequence (Q9NUW8 whole entry, looked up): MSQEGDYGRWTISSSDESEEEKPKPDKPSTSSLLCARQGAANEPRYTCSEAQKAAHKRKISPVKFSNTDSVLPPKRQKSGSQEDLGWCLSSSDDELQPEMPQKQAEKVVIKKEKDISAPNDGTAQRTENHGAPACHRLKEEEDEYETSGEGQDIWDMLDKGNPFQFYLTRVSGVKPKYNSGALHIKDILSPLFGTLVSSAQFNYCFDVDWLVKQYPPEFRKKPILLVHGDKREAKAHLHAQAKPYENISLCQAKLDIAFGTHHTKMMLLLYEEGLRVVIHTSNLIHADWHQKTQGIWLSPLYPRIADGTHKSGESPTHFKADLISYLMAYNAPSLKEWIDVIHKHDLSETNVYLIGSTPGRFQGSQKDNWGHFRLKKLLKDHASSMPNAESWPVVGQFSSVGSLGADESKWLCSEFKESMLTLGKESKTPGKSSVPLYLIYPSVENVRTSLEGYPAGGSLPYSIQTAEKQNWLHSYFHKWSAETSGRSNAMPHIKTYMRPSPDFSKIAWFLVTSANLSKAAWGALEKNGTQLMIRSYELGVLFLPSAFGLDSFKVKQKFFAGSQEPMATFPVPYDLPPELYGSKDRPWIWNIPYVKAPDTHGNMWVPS
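Here, a 5' biotin and 3' phosphotyrosine-FITC DNA oligonucleotide reports Tdp1 activity: intact substrate bridges AlphaScreen beads, while cleavage leaves a 3' phosphate and drops signal. All incubations at room temperature.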
BAZ2B inh: BAZ2B (human) inhibition. Q9UIF8. AlphaScreen BAZ2B-H3K14Ac peptide displacement. Potency, µM (top dose mostly 114 µM), for the others: at the top dose activity change, negative = inhibition, actives largely listed as inhibitors. hit rate 4.4% among 360,000; also: % is scaled to controls: 0 for no effect and ±100 for the full control effect; nearly all actives have a fitted effect of over 60% in size
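Protein-peptide AlphaScreen: BAZ2B 50 nM, b-H3K14Ac 50 nM, 1x PBS pH 7.4 + 0.01% Tween-20. Preincubation 30 min RT; cpd 30 min RT (top 110 uM); beads 20 min RT, light-protected.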
G9a block: inhibitors of human histone lysine methyltransferase G9a; Q96KQ7; G9a H3K9 monomethylation, AlphaScreen, 2 h; Potency, µM (doses to about 102 µM), for the others: at the highest dose activity, negative = inhibition, hits mostly inhibitors; hit rate 8.8% among 350,000; also: % is scaled to controls: 0 for no effect and ±100 for the full control effect; nearly all actives have a fitted effect of over 75% in size
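Enzyme 20 nM + cpd, 15 min RT; add b-H3K9 pep 500 nM / SAM 20 uM; 2 h RT; anti-H3K9me1 Ab 0.5 ug/mL + SA donor / anti-rabbit acceptor beads 20 ug/mL each, 10 min; AlphaScreen read.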
JMJD2A Tudor: blocks the human JMJD2A Tudor domain; O75164; hit rate 4.4% among 390,000; AID 504339; AlphaScreen JMJD2A-Tudor / H3K4me3 peptide binding; Potency, µM (titrated, usually from 114 µM), for inactives: at the highest dose activity change, negative = inhibition, actives largely listed as inhibitors; also: % is scaled to controls: 0 for no effect and ±100 for the full control effect; nearly all actives have a fitted effect of over 50% in size
Sfp inh: Sfp phosphopantetheinyl transferase inhibition; AID 1490; Q9F4F7; hit rate 3.5% among 310,000; Potency, µM, inactives show largest response in the series, negative = inhibition, hits mostly inhibitors; Biochemical Sfp PPTase activity, qHTS;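 also: the enzyme is Sfp with the accession as filed and its product quenches rhodamine fluorescence; 0% = enzyme reaction without inhibitor and -100% = no enzyme wells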
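With Hepes-Na pH 7.6 buffer containing 10 mM MgCl2, Sfp (15 nM) modified BHQ-2-YbbR (12.5 uM) using rhodamine-CoA (5 uM). Two reads 30 minutes apart at 525/598 nm yielded each well's rate.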
HP1b chromo inh: blocks HP1-beta chromodomain binding to methylated histone tails | AlphaScreen HP1-beta / biotin-H3K9me3 peptide binding | Potency, µM (top dose mostly 114 µM), inactives show at the top dose activity change, negative = inhibition, most hits filed as inhibitors | hit rate 0.56% among 390,000 | AID 540317; also: nearly all actives have a fitted effect of over 70% in size
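AlphaScreen: HP1-beta (50 nM) preformed 30 min with biotin-H3(1-18)K9me3 peptide (50 nM) in PBS pH 7.4, 0.01% Tween-20. Compound added for 30 min at RT, then streptavidin donor/nickel chelate acceptor beads (10 ug/mL) for 30 min.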
* hit, by the source's call; [ ] = dose if it differs, or a comment. Compounds with a hit are over-represented: about 12% of the library has one in this group of screens. Calls follow the shape of the dose curve; as a rule, active = well fitted curve in the direction sought with a large enough effect; inconclusive = small, poorly fitted or top-dose-only effect, or another doubt; inactive = no such curve, though single readings can be large; an effect the other way counts as inactive or inconclusive. Potency is read from the fitted curve at half-maximal effect.

How did O=C(c1ccco1)N1CCC2(CCCN(c3ccccn3)C2)CC1 do in these assays?
G9a block: 3.1%[12.7 µM]; Sfp inh: -1.0%

How did CCCc1nc2ccccc2c(C(=O)N(CC)CC(=O)NCc2cccs2)c1CC do in these assays?
TDP1 block: -12.0%; BAZ2B inh: 8.2%; G9a block: 35.5µM*; JMJD2A Tudor: 3.4%; HP1b chromo inh: 22.3%

How did Cc1ccc(NC2=NCC(=O)N2Cc2ccc3c(c2)OCO3)cc1 do in these assays?
TDP1 block: 5.8%; BAZ2B inh: -29.0%; G9a block: 50.1µM*; JMJD2A Tudor: -16.4%; Sfp inh: 14.7%; HP1b chromo inh: 19.6%

Results for O=S1(=O)N=C(OCc2ccccc2)c2ccccc21 ?
TDP1 block: 0.9%; JMJD2A Tudor: -19.1%

What do the screens show for `CC(C)NC(=O)N(C)C[C@H]1Oc2ccc(NS(=O)(=O)c3cn(C)cn3)cc2C(=O)N([C@H](C)CO)C[C@@H]1C`?
TDP1 block: 0.0%; JMJD2A Tudor: 39.8µM*; HP1b chromo inh: -21.6%

What do the screens show for `COc1ccc(-c2cn3nc(N4CCCC(C(=O)Nc5ccccc5F)C4)sc3n2)cc1` (configuration not stated)?
TDP1 block: 7.5%; BAZ2B inh: -18.0%; G9a block: inconclusive; JMJD2A Tudor: -13.9%; HP1b chromo inh: -5.1%

Results for Cc1ccc(C2/C(=C(\O)c3ccc4c(c3)OCCO4)C(=O)C(=O)N2CC2CCCO2)cc1 (configuration not stated) ?
TDP1 block: 7.0%; BAZ2B inh: -26.6%; G9a block: 50.1µM*; JMJD2A Tudor: inconclusive; Sfp inh: 0.6%; HP1b chromo inh: -0.7%

How did S=c1[nH]nc(-c2cccnc2)o1 do in these assays?
TDP1 block: -4.2%; BAZ2B inh: inconclusive; G9a block: inconclusive; JMJD2A Tudor: 20µM*; Sfp inh: 56.2µM*; HP1b chromo inh: 36.6%

How did COc1ccc2nc(N3C(=O)C(O)=C(C(=O)c4ccco4)C3c3ccc(C)o3)sc2c1 (configuration not stated) do in these assays?
TDP1 block: 6.0%; BAZ2B inh: 44.7µM*; G9a block: 25.1µM*; JMJD2A Tudor: inconclusive; HP1b chromo inh: -22.6%

What do the screens show for `C=CCn1c(SCC(=O)c2c(N)n(C3CC3)c(=O)[nH]c2=O)nnc1-c1ccc(OC)cc1`?
TDP1 block: 0.5%; BAZ2B inh: 7.9%; G9a block: inconclusive; JMJD2A Tudor: -6.1%; HP1b chromo inh: 0.6%

How did NC(=O)c1ccc[n+]([C@@H]2OC(COP(=O)([O-])OP(=O)(O)OCC3OC(n4cnc5c(N)ncnc54)C(OP(=O)(O)O)C3O)C(O)C2O)c1 (some centres not stated) do in these assays?
G9a block: inconclusive; Sfp inh: -63.6%

What do the screens show for `Cc1ccc(NC(=O)c2cccc(S(=O)(=O)N3CCc4ccccc4C3)c2)nc1`?
BAZ2B inh: 11.4%; G9a block: 3.0%[0.501 µM]; JMJD2A Tudor: -9.5%; HP1b chromo inh: 22.5%

Results for CCN(CC)c1ccc(/C=C(\C#N)c2nc(-c3cccs3)c(NC(C)=O)s2)cc1 ?
TDP1 block: 11.0%; BAZ2B inh: 20µM*; G9a block: 10µM*; Sfp inh: inconclusive

How did COc1ccc(CN2CCN(c3ccccc3OC)CC2)cc1OC do in these assays?
BAZ2B inh: 50.1µM*; JMJD2A Tudor: 22.4µM*; Sfp inh: -21.5%; HP1b chromo inh: inconclusive
